PubChem BioAssay (NCATS)
A number with no mark means an inactive call. Calls come from the whole dose curve; as a rule, active = well fitted curve in the direction sought with a large enough effect; inconclusive = small, poorly fitted or top-dose-only effect, or another doubt; inactive = no such curve, though single readings can be large or run the other way.

Assay: Cellular Toxicity (caspase-3) HUV-EC-C (AID 656);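 note: cells exposed to compound for 16 h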
Settings: HUV-EC-C cells, caspase-3 activation (apoptosis), vehicle = 0, 100 µM tamoxifen = 100%; series mostly up to 92.2 µM; caspase-3 activation: at the top concentration
Source text: NIH Chemical Genomics Center [NCGC]
NIH Molecular Libraries Screening Centers Network [MLSCN]
National Institutes of Environmental Health Sciences [NIEHS]
National Toxicology Program [NTP]
We have developed a 1536-well cell-based assay for quantitative high throughput screening (qHTS) against a number of cell lines to determine in vitro caspase 3/7 of small molecules. This particular assay uses the HUV-EC-C cell line which is derived from normal human vascular endothelial cells.
NCGC Assay Protocol Summary:
The Caspase-Glo 3/7 assay (Promega) is a homogeneous method to measure caspase-3 and caspase-7 activities in cultured cells. The quantitation of caspase 3/7 activity is based on the cleavage of a peptide-aminoluciferin substrate. After caspase cleaves the substrate the free aminoluciferin is liberated and serves as the substrate of luciferase, which generates the light. The luminescent signal is proportional to amount of caspase 3/7 activity present.
Using the Caspase-Glo 3/7 assay, the amount of caspase 3/7 activity was measured in the HUV-EC-C cell line with complete culture medium following compound treatment for 16 hours. The assay was performed in opaque white 1536-well plates. In the screen, tamoxifen and doxorubicin were used as positive controls. Library compounds were measured for their ability to cause the activation of caspase 3/7 in the cell line, as reflected by an increase in luminescence signal, in a concentration-dependent manner. Data were normalized to the controls for basal activity (DMSO only) and 100% stimulation (100 uM tamoxifen). AC50 values were determined from concentration-response data modeled with the standard Hill equation.
qHTS protocol for caspase 3/7 assay in HUV-EC-C cell line
[Step] [Parameter] [Value] [Description]
1. Reagent; 5 uL; 1000 HUV-EC-C cells/well
2. Time; 5 hr; 37 °C incubation
4. Controls; 23 nL; Tamoxifen 0.23 uM to 100 uM & doxorubicin 7.0 pM to 100 uM
5. Time; 16 hr; 37 °C incubation
6. Reagent; 5 uL; Caspase-Glo 3/7 reagent
7. Time; 20 min; Room Temperature
8. Detection; Luminescence; Viewlux plate reader
Keywords: caspase 3/7, apoptosis, HUV-EC-C cell line, luminescence, NTPHTS, NTPHTS_NCGC, NIEHS, EPA, DSSTox, MLSMR, MLSCN, NIH Roadmap, qHTS, NCGC

SMILES | caspase-3 activation [%]
Cc1ccc(C)c(N)c1 | 2.87
CC(=O)c1cccc([N+](=O)[O-])c1 | -0.453
ClCCl | 5.3
CCCCOCCOCCOCCCC | 4.1
CNC(=O)N(c1ccccc1)c1ccccc1 | -1.12
CCOc1cccc(N)c1 | 4.66
CCOc1cc(OCC)c(C(C)=O)cc1OCC | -1.19
Cc1cccc2cccnc12 | 1.45
O=C(O)c1ccc(Cl)cc1Cl | 4.44
NS(=O)(=O)O | 15.8
Cc1ccc([N+](=O)[O-])c(N)c1 | -2.91
CN(C)CCCNCCCN | -0.268
C=C(C)C(=O)OCC(C)O (stereo not given) | 3.38
N#CCc1ccccc1[N+](=O)[O-] | -0.722
Nc1ccc(F)cc1F | 1.99
C(=C/c1ccccc1)/c1ccccc1 | -0.512
CCC(C)=O | -3.76
c1ccc(Nc2ccccc2)cc1 | 1.09
Nc1nc(-c2ccccc2)cs1 | -4.41
NCCCCCCN | -1.57

SMILES | caspase-3 activation [%]
CCN(C(=O)N(CC)c1ccccc1)c1ccccc1 | -1
C1COC1 | 2.24
Nc1cc(Cl)c([N+](=O)[O-])cc1O | -3.44
O=Cc1cccc(Br)c1 | -0.345
c1ccc2[nH]cnc2c1 | 0.638
Cc1cc(C)cc(N)c1 | -2.18
C=CCCC | 0.786
O=[N+]([O-])c1c(Cl)cc(Cl)cc1Cl | 1.39
Cc1ccc2ncccc2c1 | 0.618
Cc1cccc2sc(N)nc12 | -4.31
Nc1ccccc1[N+](=O)[O-] | -3.4
c1ccsc1 | -1.41
Oc1cccc(Nc2ccccc2)c1 | 2.26
Cc1ccc2oc(=O)ccc2c1 | 1.11
Nc1cc([N+](=O)[O-])ccc1C(=O)O | -3.91
O=C(O)CNC(=O)c1ccc([N+](=O)[O-])cc1 | -4.06
C=CCCCCCCC=C | 2.6
Cc1ccc(CO)cc1 | 9.21
Cc1ccccc1C(=O)O | -1.01
CCCCCCCN | -0.0103
